Most compounds without a hit are left out; they make up all but 12% or so of the library.
Sfp PPTase inh – inhibitors of Bacillus subtilis Sfp phosphopantetheinyl transferase. Biochemical Sfp PPTase activity, qHTS. Potency, µM, usual class: inhibitors. hit rate 3.5% among 310,000. AID 1490;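 also: the enzyme is Sfp with the accession as filed and its product quenches rhodamine fluorescence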
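Fluorescence-quenching assay: 15 nM Sfp-PPTase preincubated 15 min at room temperature with compound, then 5 uM rhodamine-CoA and 12.5 uM BHQ-2-labelled YbbR peptide added. Fluorescence (ex 525/em 598 nm) read at start and after 30 min; difference gives rate.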
PLK1 PBD block – PLK1 (human) polo-box domain binding inhibition. P53350. AID 720504. Potency, µM, hits mostly inhibitors. hit rate 2.8% among 360,000. Plk1 PBD binding of FITC phosphopeptide, fluorescence polarization; also: series mostly up to about 57 µM; nearly all actives have a fitted effect of over 65% in size
JMJD2A Tudor – blocks the human JMJD2A Tudor domain; O75164; Potency, µM (doses to about 114 µM), actives largely listed as inhibitors; hit rate 4.4% among 390,000; AlphaScreen JMJD2A-Tudor / H3K4me3 peptide binding; also: nearly all actives have a fitted effect of over 50% in size
BAZ2B inh – inhibitors of human BAZ2B bromodomain. Q9UIF8. AlphaScreen BAZ2B-H3K14Ac peptide displacement. Potency, µM (doses to about 114 µM), actives largely listed as inhibitors. hit rate 4.4% among 360,000. AID 504333; also: nearly all actives have a fitted effect of over 60% in size
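AlphaScreen luminescence quantifies BAZ2B engagement of H3K14Ac peptide; the protein and biotinylated peptide are both at 50 nM final, buffer PBS pH 7.4 with 0.01% Tween-20, all steps at room temperature.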
HP1b chromo inh – inhibitors of HP1-beta chromodomain binding to methylated histone tails; P83916; AlphaScreen HP1-beta / biotin-H3K9me3 peptide binding; Potency, µM (titrated, usually from 114 µM), hits mostly inhibitors; hit rate 0.56% among 390,000; AID 540317; also: nearly all actives have a fitted effect of over 70% in size
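HP1-beta protein (50 nM final) preincubated 30 min at room temperature with biotinylated H3(1-18)K9me3 peptide (50 nM) in PBS pH 7.4, 0.01% Tween-20, then compound added for 30 min. AlphaScreen streptavidin donor/nickel chelate acceptor beads (10 ug/mL final), 30 min dark, luminescence read.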
G9a inh – blocks human histone lysine methyltransferase G9a; G9a H3K9 monomethylation, AlphaScreen, 2 h; Potency, µM (highest dose often 102 µM), usual class: inhibitors; hit rate 8.8% among 350,000; also: nearly all actives have a fitted effect of over 75% in size
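AlphaScreen detection with an anti-monomethyl H3K9 antibody quantified product after a 2 h room-temperature reaction containing 500 nM biotinylated H3K9 peptide, 20 µM SAM and 20 nM enzyme, which had been preincubated 15 min with compound.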
Hits are given with their value; - = inactive; ? = inconclusive; . = no result shown; ! = a repeat was not active; [ ] = dose if it differs, or a comment. Calls follow the shape of the dose curve; as a rule, active = well fitted curve in the direction sought with a large enough effect; inconclusive = small, poorly fitted or top-dose-only effect, or another doubt; inactive = no such curve, though single readings can be large; an effect the other way counts as inactive or inconclusive.

SMILES	Sfp PPTase inh	PLK1 PBD block	JMJD2A Tudor	BAZ2B inh	HP1b chromo inh	G9a inh
C/C(=N\NC(=O)c1nnn(-c2nonc2N)c1CN1CCCCC1)c1ccccc1O	-	-	?	44.7µM	-	-
CC1(C)Cc2c(c(N3CCOCC3)nc3sc(C(N)=O)c(N)c23)CO1	14µM	-	-	-	-	-[12.7 µM]
CCN=C1S/C(=C/c2ccc(-c3ccc(Cl)cc3C(=O)O)o2)C(=O)N1CC	-	?	-	?	-	45µM
Cn1cccc1CC(=O)N/N=C/c1cccc([N+](=O)[O-])c1	-	-	?	?	-	?
Cc1ccc(S(=O)(=O)NCCCNS(C)(=O)=O)cc1	-	-	-	-	-	-
CCOC(=O)C1CCN(S(=O)(=O)CCNC(=O)c2cccc(OC)c2)CC1	.	-	-	-	-	18µM
CCOc1ccc2nc(SCC(=O)N(C)C3CCS(=O)(=O)C3)[nH]c2c1 (configuration not stated)	-	-	-	-	-	39.8µM
COC(=O)[C@@]1(Cc2ccccc2)[C@H]2C(=O)N(C)C(=O)[C@H]2[C@H]2CN=C(SCc3ccc(C)cc3)N21	.	-	?	.	-	.
COc1cc(CNCCC2CCOC(C)(C)C2)ccc1O (configuration not stated)	?	-	-	-	-	50.1µM
Cc1cccc(NNC(N)=S)c1	14.1µM	-	-	?	-	39.8µM
O=C(O)CCc1ccc(-c2ccccc2)n1-c1ccc(C(=O)O)cc1	-	-	-	-	-	14µM!
COc1ccccc1N1CCN(C(c2ccc(Cl)cc2)c2nnnn2C(C)(C)C)CC1 (configuration not stated)	-	-	?	-	-	-
Cc1ccc(-c2ccc(/C=N/N3C(=O)C4C5C=CC(CC5)C4C3=O)o2)c([N+](=O)[O-])c1 (configuration not stated)	-	-	-	?	-	45µM
C[n+]1cc[nH]c1SCC(=O)c1ccc(Cl)cc1	?	-	-	.	-	32µM
CCCC[C@]12Cc3c(ccc4ccccc34)C(O1)C1=C(O2)C(=O)c2ccccc2C1=O	-	.	.	?	.	-[2.33 µM]
c1csc(CNCCCN2CCOCC2)c1	-	-	-	-	-	?
COc1ccc2cc(C(=O)NCc3ccc4c(c3)CCN4C(=O)c3ccc(C)cc3)[nH]c2c1	.	.	-	-	-	-
O=C(CCCC[C@@H]1SC[C@H]2NC(=O)N[C@H]12)Nc1ccc(C(=O)O)cc1	-	.	.	.	.	.
COc1cc(/C=C2/SC(=S)NC2=O)ccc1OS(=O)(=O)c1ccc(C)cc1	25µM	9.5µM	56µM	50µM	?	20µM
CCN1CCN(CCCOc2ccc(-c3ccccc3)cc2)CC1	-	-	-	-	-	-
O=[N+]([O-])c1cc(/C=N/n2cnnc2)ccc1N1CCCC1	-	-	-	-	-	-
Cc1ccc(-c2nn3c(C)nnc3s2)cc1NC(=O)c1ccc(Br)o1	-	-	-	-	-	?
COc1ccc(-c2csc(Nc3ncccc3C)n2)cc1	-	-	?	-	-	17.8µM
C[n+]1cnc(-c2ccccc2)cc1-c1ccccc1	-	?	22µM	-	?	?
Cc1cc(C)c(OCC(O)CN2CCN(c3ccccn3)CC2)c(C)c1 (configuration not stated)	-	-	-	56µM	-	?
SMILES	Sfp PPTase inh	PLK1 PBD block	JMJD2A Tudor	BAZ2B inh	HP1b chromo inh	G9a inh
Cc1sc2nc(CSC(C)C(=O)N(C)CC(=O)Nc3ccccc3C(F)(F)F)[nH]c(=O)c2c1C (configuration not stated)	.	-	-	-	-	?
CSc1ccc(/C=N/NC(=O)CN2CCN(Cc3ccccc3Cl)CC2)cc1	?	-	-	-	-	-
O=C(Nc1ccc(-n2ccc(C(F)(F)F)n2)cc1)c1cccs1	-	-	-	-	-	-
COc1ccc(OC)c(Cc2nnc(CCC(=O)NCc3ccc(C)s3)o2)c1	-	-	-	?	-	25µM
Cc1cccc(OCCCCCN2CCOCC2)c1	-	-	-	-	-	-
CC(=O)N1CCc2[nH]c3ccccc3c2C1	-	-	-	-	-	-
Cn1c(-c2ccc(=O)[nH]c2)nc2ccccc21	18µM	-	-[11.4 µM]	-	-	.
CC(=O)N1c2ccccc2C(=O)C1N1CCN(c2ccc(Cl)cc2)CC1 (configuration not stated)	.	.	-	-	-	-
COc1ccc(/C=C\c2cc(OC)c(OC)cc2CC[N+](C)(C)C)cc1OC	-	-	-	-	-	13µM
Cn1cccc1CC(=O)NNC(=S)NC(=O)c1ccccc1Br	-	-	-	-	-	18µM
CC(C)CNC(=O)C(=O)NNC(=O)c1ccco1	-	-	-[11.4 µM]	?	-	11.2µM
Cc1cccc(C)c1NC(=O)C1(C)CSCC(=O)N1CCCN1CCOCC1 (configuration not stated)	.	-	.	.	.	.
O=C(Cn1c(=O)n(Cc2ccccc2)c(=O)c2sc3ccccc3c21)Nc1ccc(F)cc1	.	.	-	-	-	-
C=C1CCN(C(Cc2ccccc2)C(=O)NCc2ccc(Cl)cc2)S(=O)(=O)c2ccccc21 (configuration not stated)	-	.	-	.	-	.
N#Cc1c2nc3ccccc3nc2n2cc(NC(=O)c3ccc(F)cc3)ccc12	?	-	18µM	?	-	3.2µM
CCN1CCN(c2ncc3c(n2)CCN(Cc2ccc(OC(C)C)cc2)C3)CC1	.	.	?	?	-	?
CC1CCCC(C)N1/N=C/c1ccc(O)c(O)c1 (configuration not stated)	45µM	-	22µM	?	?	3.5µM
O=C(CN1CCN(Cc2ccccc2)CC1)N/N=C\C=C/c1ccco1	-	-	-	-	-	?
O=C(O)COc1ccc2c(c1)O/C(=C\c1ccco1)C2=O	?	24µM	20µM	40µM	40µM	10µM
CCOc1ccc(NC(=O)CC2S/C(=N/N=C3CCCCCC3)NC2=O)cc1 (configuration not stated)	-	-	-	-	-	-
COC(=O)c1ccccc1NS(=O)(=O)c1cc2c(cc1C)N(C)CCO2	.	.	-	?	-	-
O=C(NC1CCCCC1)N1CCc2ccccc2C1	-	-	-	-	-	-
Cc1ccc(S(=O)(=O)N(CC(=O)N2CCOCC2)CC(=O)N2CCOCC2)cc1	-	-	-	-	-	-
COc1cc(C(=O)C(=O)c2cc(OC)c(O)c(OC)c2)cc(OC)c1O	-	-	-	-	-	44.7µM
O=C(COC(=O)C12CC3CC(CC(Br)(C3)C1)C2)Nc1cccc(S(=O)(=O)N2CCOCC2)c1	.	-	-	.	-	.
SMILES	Sfp PPTase inh	PLK1 PBD block	JMJD2A Tudor	BAZ2B inh	HP1b chromo inh	G9a inh
CCOC(=O)c1ccc(C#Cc2ccc3c(c2)C(C)(C)CCS3)nc1	-	.	.	.	.	-[12.7 µM]
O=C(CCCN1C(=O)/C(=C/c2ccccc2)SC1=S)NCCCn1ccnc1	-	-	?	45µM	-	-
Cn1c(/C=N/NC(=O)c2ccccc2Br)nc2ccccc21	?	-	-	-	-	-[0.501 µM]
CCCCCCCCCCOC(=O)Cn1c(COc2ccccc2)[n+](C)c2ccccc21	40µM	-	-	-	-	-
C=CCOc1c(Br)cc(CNc2ccc(NC(=O)C(C)C)c(OC)c2)cc1OC	-	-	35.5µM	?	-	-[0.501 µM]
COCCN(C)Cc1cn(-c2ccc(F)cc2F)nc1-c1ccccc1C	89.1µM	-	-[11.4 µM]	-	-	.
COc1ccc(NCc2nc3ccccc3n2CCOc2ccccc2C)cc1	.	.	20µM	12.6µM	?	?
COc1ccc(CCNC(=O)/C=C/C(=O)O)cc1	-	-	-	?	-	?
CN1Cc2c(N3CCOCC3)nc3sc(C(=O)c4ccccc4)c(N)c3c2CC1(C)C	-	-	45µM	?	-	50µM
